BAZ2B inh: inhibitors of human BAZ2B bromodomain. AlphaScreen BAZ2B-H3K14Ac peptide displacement. Potency, µM (top dose mostly 114 µM), actives largely listed as inhibitors. 4.4% of 360,000 active. AID 504333; further: nearly all actives have a fitted effect of over 60% in size
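In this displacement format the biotinylated H3(5-23) peptide acetylated at Lys14 serves as ligand at 50 nM, with BAZ2B at 50 nM in PBS pH 7.4 containing 0.01% Tween-20. Donor and acceptor beads are 10 ug/mL final.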
G9a inh: blocks human histone lysine methyltransferase G9a. Q96KQ7. G9a H3K9 monomethylation, AlphaScreen, 2 h. Potency, µM (titrated, usually from 102 µM), most hits filed as inhibitors. 8.8% of 350,000 active; further: nearly all actives have a fitted effect of over 75% in size
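Using a bead-based AlphaScreen, monomethylated H3K9 product from 2 h room-temperature reactions (G9a 20 nM, peptide 500 nM, SAM 20 uM) was detected with 0.5 ug/mL rabbit anti-H3K9me1 antibody.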
JMJD2A Tudor inh: inhibitors of human JMJD2A Tudor domain; AlphaScreen JMJD2A-Tudor / H3K4me3 peptide binding; AID 504339; 4.4% of 390,000 active; Potency, µM (doses to about 114 µM), usual class: inhibitors; O75164; further: nearly all actives have a fitted effect of over 50% in size
Sfp inh: Sfp phosphopantetheinyl transferase inhibition. AID 1490. Biochemical Sfp PPTase activity, qHTS. 3.5% of 310,000 active. Potency, µM, most hits filed as inhibitors;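 further: the enzyme is Sfp with the accession as filed and its product quenches rhodamine fluorescence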
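Sfp 15 nM + cpd, 15 min RT; start w/ rhodamine-CoA 5 uM, BHQ-2-YbbR 12.5 uM (final); 50 mM Hepes pH 7.6, 10 mM MgCl2, 0.01% NP-40, 0.01% BSA; read 525/598 nm at 0 and 30 min.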
HP1b binding inh: inhibitors of HP1-beta chromodomain binding to methylated histone tails. 0.56% of 390,000 active. Potency, µM (highest dose often 114 µM), most hits filed as inhibitors. AlphaScreen HP1-beta / biotin-H3K9me3 peptide binding; further: nearly all actives have a fitted effect of over 70% in size
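Compound inhibition of the preformed complex between 50 nM HP1-beta and 50 nM biotinylated H3K9me3 peptide was read by AlphaScreen. Buffer was PBS pH 7.4 with 0.01% Tween-20. Incubations ran 30 min at room temperature, with 10 ug/mL donor/acceptor beads.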
Large screens that a line does not name were inactive; ! = repeats disagree. This is a sample that favours compounds with a hit; in the whole collection about 12% have one here. The call rests on the fitted dose curve; in most records, active means well fitted curve in the direction sought with a large enough effect; inconclusive means small, poorly fitted or top-dose-only effect, or another doubt; inactive means no such curve, though single readings can be large; an effect the other way counts as inactive or inconclusive.

Cc1cccc(CN2CC34CCC(CC3S2(=O)=O)O4)c1 (stereo unspecified)	none (no result: BAZ2B inh, G9a inh)
Cc1nn(-c2ccccn2)c2c1-c1nc(N)ncc1CC2	G9a inh inconclusive
COc1ccc(N(Cc2cc3ccccc3[nH]c2=O)S(=O)(=O)c2ccc(C)cc2)cc1	none
CCc1ccccc1NC(=O)C1C2C=CC(O2)C1C(=O)O (stereo unspecified)	G9a inh 35µM
CNC(=S)Nc1ccc2nc(C)c(C)nc2c1	BAZ2B inh inconclusive, G9a inh inconclusive, Sfp inh inconclusive
COc1ccc(C(C)=O)cc1CS(=O)(=O)CC(=O)O	G9a inh 45µM
O=[N+]([O-])c1ccc(NC2CCN(Cc3ccccc3)CC2)c([N+](=O)[O-])c1	BAZ2B inh inconclusive, G9a inh inconclusive, HP1b binding inh inconclusive
Cc1nnc(SCC(=O)N(C)c2c(N)n(Cc3ccccc3)c(=O)[nH]c2=O)n1Cc1ccccc1	none
Cc1ccc2c(c1)c(=O)c1c3n2CCN(C(=O)CCl)C3CC1 (stereo unspecified)	BAZ2B inh 39.8µM, G9a inh 11.2µM, JMJD2A Tudor inh inconclusive, Sfp inh 79.4µM
Cc1cccc(NC(=O)c2ccc(-c3ccccc3[N+](=O)[O-])o2)c1	BAZ2B inh inconclusive, JMJD2A Tudor inh inconclusive, Sfp inh 50µM
Cc1ccc(C)c(NC(=O)C(Cc2ccccc2)N2Cc3ccccc3C2=O)c1 (stereo unspecified)	none (no result: Sfp inh)
Cc1ccc2c(NC(=O)c3ccco3)cccc2n1	G9a inh 50µM
CSc1ccc(C(=S)N2CCN(C)CC2)cc1	G9a inh inconclusive, Sfp inh 6.3µM
CCOC(=O)N1CCN(C(=O)CSc2nnc(-c3cccc(OC)c3)o2)CC1	G9a inh 50µM, JMJD2A Tudor inh inconclusive
CC(C)c1ccc(C2C(C#N)=C(N)N3C(=C2C#N)Sc2ccccc23)cc1 (stereo unspecified)	G9a inh 35.5µM (no result: JMJD2A Tudor inh, HP1b binding inh)
O=C(N/N=C/c1ccc([N+](=O)[O-])o1)c1cc2c(ccc3ccccc32)o1	BAZ2B inh 56.2µM, JMJD2A Tudor inh inconclusive, Sfp inh inconclusive (no result: G9a inh)
Cc1nnc(N2CCOCC2)c2nn(-c3cccc(Cl)c3)c(C)c12	none
Cc1ccc(Cl)cc1N1CCN(C(=O)Cn2ncc3c([nH]c4ccccc43)c2=O)CC1	none (no result: Sfp inh)
Cc1c(C)n(-c2ccccc2)c2ncnc(NCCN(C)C)c12	G9a inh inconclusive
O=C(NNc1ccccc1[N+](=O)[O-])Nc1ccc(F)cc1F	G9a inh 31.6µM
O=C(N/N=C/c1cc(Cl)c(O)c(Cl)c1)c1cc2c(ccc3ccccc32)o1	BAZ2B inh 56µM, JMJD2A Tudor inh inconclusive, Sfp inh inconclusive (no result: G9a inh)
Cc1ccc(-n2ncc(C(=O)Nc3cc(Cl)ccc3C)c2C2CCNCC2)cc1C	none
CN(c1ccccc1)S(=O)(=O)c1ccc(C(=O)Nc2ccncc2)cc1	none (no result: Sfp inh)
COc1ccc(OC)c(-c2csc(NC(=O)COC(=O)c3ccc(NC(=O)CC#N)cc3)n2)c1	BAZ2B inh 40µM, JMJD2A Tudor inh 45µM (no result: Sfp inh)
CC(=O)CC(=O)Nc1ccc(C(N)=O)cc1	G9a inh 25µM
COc1ccccc1CCC(=O)N1CCN(S(=O)(=O)c2cc(C(F)(F)F)ccc2Cl)CC1	G9a inh 8.9µM (no result: Sfp inh)
COc1cc(C(=O)Nc2sc3c(c2C#N)CCCC3)c(Br)c(OC)c1OC	none (no result: Sfp inh)
Cn1cnc2c(=O)oc3ccc(S(=O)(=O)N4CCN(c5ccccc5F)CC4)cc3c21	none (no result: Sfp inh)
Cc1ccccc1OCC(=O)Nc1ccc(S(=O)(=O)N(Cc2ccccc2)c2ccccc2)cc1	JMJD2A Tudor inh 79µM (no result: Sfp inh)
COc1ccc(C(=O)Nc2nnc(S(=O)(=O)N3CCCc4ccccc43)s2)cc1	BAZ2B inh inconclusive, JMJD2A Tudor inh inconclusive (no result: Sfp inh)
COc1cccc(=O)c2c(C)n(-c3ccc(C(=O)O)cc3)c(C)c12	BAZ2B inh inconclusive, G9a inh inconclusive, Sfp inh 4.47µM
CC(=O)NNC(=O)c1sc(=S)n2c1[nH]c(=O)c1sccc12	G9a inh 13µM, JMJD2A Tudor inh 79µM, Sfp inh 18µM, HP1b binding inh inconclusive
NS(=O)(=O)c1ccc(CCNC(=O)C2CCN(C(=O)Nc3ccccc3)CC2)cc1	none (no result: BAZ2B inh, G9a inh, Sfp inh)
CN(C)c1ccc(/C=N/NC(=O)CNC(=O)c2ccc3c(c2)OCCO3)cc1	G9a inh inconclusive
N#Cc1ccc(Nc2nc(-c3ccc(O)cc3O)cs2)cc1C(F)(F)F	BAZ2B inh inconclusive, JMJD2A Tudor inh inconclusive (no result: Sfp inh)
COc1ccc(-c2csc(N(CC(C)C)C(=O)c3ccco3)n2)cc1	BAZ2B inh inconclusive
CCN(CC)c1ccc(C(=O)NC(=S)N2CCN(Cc3ccc4c(c3)OCO4)CC2)cc1	BAZ2B inh inconclusive, G9a inh 40µM, JMJD2A Tudor inh inconclusive
COc1ccccc1CNC(=O)C1CCC(CNS(=O)(=O)c2ccccc2)CC1 (stereo unspecified)	none
COc1ccc(NC(=O)c2ccc3c(c2)NC(=O)CS3)cc1	G9a inh inconclusive, JMJD2A Tudor inh 56.2µM (no result: Sfp inh)
Cc1ccc(C2c3cccn3CCN2S(=O)(=O)c2ccc([N+](=O)[O-])cc2)cc1 (stereo unspecified)	BAZ2B inh 7.1µM, G9a inh 14µM, JMJD2A Tudor inh inconclusive, HP1b binding inh inconclusive (no result: Sfp inh)
c1ccc(Nc2c(-c3c[nH]c4ccccc34)nc3ccccn23)cc1	G9a inh inconclusive, JMJD2A Tudor inh inconclusive, HP1b binding inh inconclusive (no result: Sfp inh)
COCC(=O)N1CCC2(CCN(Cc3ccccc3OC)CC2)CC1	none (no result: BAZ2B inh, JMJD2A Tudor inh, HP1b binding inh)
COc1ccc(N=CC2CCCCC2=O)c([N+](=O)[O-])c1 (stereo unspecified)	JMJD2A Tudor inh 25.1µM, HP1b binding inh 44.7µM (no result: BAZ2B inh, G9a inh, Sfp inh)
O=C(NC1CC(=O)N(c2ccc(Cl)cc2)C1)c1cccs1 (stereo unspecified)	none (no result: Sfp inh)
CN(C)c1ccc(/C=C(/NC(=O)c2ccccc2)C(=O)NCCCn2ccnc2)cc1	BAZ2B inh 35µM
COCc1nnc(NC(=O)c2ccc(S(=O)(=O)N(C)C3CCCCC3)cc2)o1	BAZ2B inh inconclusive, G9a inh inconclusive, JMJD2A Tudor inh 79.4µM
Cc1cccc(CN2CCSCC2)c1	BAZ2B inh inconclusive, G9a inh inconclusive, JMJD2A Tudor inh 20µM, HP1b binding inh inconclusive
COc1ccc(-c2nnc(C3CCN(C(=O)c4ccccc4F)CC3)o2)cc1	BAZ2B inh inconclusive, G9a inh 14.1µM, JMJD2A Tudor inh 56.2µM (no result: Sfp inh)
CN(CCCCCCCCCCN(C)C(=O)Oc1cccc([N+](C)(C)C)c1)C(=O)Oc1cccc([N+](C)(C)C)c1	none (no result: Sfp inh)
COCCNC(=O)CCc1ccc(S(=O)(=O)Nc2ccc(C)cc2)cc1	Sfp inh 79.4µM
Oc1c(Cl)cc(Cl)cc1C=Nc1ccccc1N1CCCC1	BAZ2B inh 45µM, G9a inh 10µM (no result: JMJD2A Tudor inh, HP1b binding inh)
CCOC(=O)c1nc(C)sc1-c1ccnn1S(=O)(=O)c1ccccc1C(F)(F)F	Sfp inh 50.1µM (no result: G9a inh)
O=C(O)C1C2C=CC(C2)C1C(=O)N1CCc2ccccc21 (stereo unspecified)	none
COc1ccc(OCC(=O)c2c(O)c3ccccc3oc2=O)cc1	BAZ2B inh inconclusive, G9a inh 3.16µM, JMJD2A Tudor inh 20µM, Sfp inh 20µM, HP1b binding inh 17.8µM
CSCC[C@H](NC(=O)NCc1ccccc1F)C(=O)O	G9a inh 45µM
Cc1ccc(NCc2cccn2-c2nnc(N3CCC(C(=O)NCc4ccccc4C)CC3)s2)cc1	none (no result: Sfp inh)
CC1CCCC(NC(=O)c2ccc3snnc3c2)C1C (stereo unspecified)	none

Screening data (PubChem BioAssay)
